High-throughput results deposited in PubChem BioAssay by National Center for Advancing Translational Sciences (NCATS).
Hits are enriched below; roughly 1.6% of the tested compounds scored in any of these assays.
p53ts 32C kill: p53ts cell cytotoxicity, permissive temperature; 0.93% of 130,000 active; H1299-p53A138V at 32C, ATP luminescence viability, 24 h; Potency, µM (doses to about 46.1 µM), without a hit: at the top dose activity change, negative = cytotoxicity, actives largely listed as cytotoxic;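 note: potency is the fitted concentration of half-maximal effect; 0% = DMSO and -100% = full killing by reference compound; nearly all actives have a fitted effect of over 55% in size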
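Cells: H1299 p53ts (A138V), 600/well, pre-incubated 16–30 h at 37C. Cpd up to 46 uM, 24 h, 32C. Readout: ATPlite luminescence, 20 min RT. Normalization: DMSO vs tamoxifen 100 uM. AC50 by Hill equation.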
HBB splicing: alters splicing of the hemoglobin beta chain | HBB splicing reporter cell assay, activation; EGFP reporter with mutant IVS2-654 intron; response scale: normalised to 500 nM splice-correcting PNA | Potency, µM (top dose mostly 46.1 µM), for the others: at the highest dose activation, actives largely listed as activators | 0.06% of 65,000 active | AID 925; note: potency is the fitted concentration of half-maximal effect; 0% is about no effect
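HeLa cells stably expressing EGFP interrupted by mutant beta-globin intron 2 (IVS2-654), 500/well in 2% FCS. Treated with compound for 2 days at 37C. Splicing correction scored as total well GFP intensity (488 nm excitation, 500-520 nm emission); 500 nM antisense PNA served as control.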
UbGFP stabilizer: ubiquitin-GFP accumulation via proteasome inhibition. Potency, µM (titrated, usually from 45.9 µM), without a hit: top-dose activation (GFP accumulation), usual class: activators. 67,000 tested, under 10 active. Ubiquitin-GFP reporter cells, proteasome inhibition, GFP fluorescence; response scale: untreated = 0%, 10 µM MG-132 = 100%. AID 526; active = well fitted activation curve with a large enough effect, not every such curve was filed as active; inconclusive = small, poorly fitted or top-dose-only effect, or another doubt; inactive = no such curve, though single readings can be large or run the other way; note: potency is the fitted concentration of half-maximal effect
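U2OS cells expressing ubiquitin(G76V)-GFP, seeded overnight in 0.5% FBS medium, then treated 4 hr at 37 C across 46 uM to 2.9 nM. GFP-positive cells counted by laser cytometry (488 ex/515 em); %activity scaled between basal and 10 uM MG-132.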
p53ts 39C tox: kills p53ts cells at the nonpermissive temperature. H1299-p53A138V viability at 39C, ATP luminescence, 24 h. Potency, µM (top dose mostly 46.1 µM), inactives show at the highest dose activity change, negative = cell killing, actives largely listed as cytotoxic. 1.5% of 130,000 active; note: potency is the fitted concentration of half-maximal effect; % is set by controls: 0 for no effect and ±100 for the full control effect; nearly all actives have a fitted effect of over 55% in size
Epigenetic mod: epigenetic GFP locus derepression in mouse cells; mouse C127i GFP locus derepression, cytometry, 30 h; Potency, µM (doses to about 46.1 µM), for the others: at the top dose GFP derepression (activation); 0.09% of 68,000 active; note: % of control where 0% means no effect
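Read-out is the number of GFP-positive cells, scored as fluorescent objects 20 to 120 um wide, reflecting derepression of a silenced CMV-GFP reporter in murine C127i cells after 30 h compound exposure at 37 C.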
Peg3 imprint: genomic imprint erasure induction | mouse ES Peg3-LacZ reporter, beta-gal luminescence, 40 h | Potency, µM (doses to about 60.7 µM), for inactives: at the highest dose activity change, positive = activation, usual class: activators | 0.02% of 110,000 active | AID 1948; note: potency is the fitted concentration of half-maximal effect
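Gelatin-coated wells received 300 freshly trypsinized female ES cells with a Peg3LacZ-Neo reporter on the maternal allele, then incubated 40 hours at 37C. BetaGlo was added for 5 minutes at room temperature before a single luminescence read.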
* marks the source's active call; other numbers are inactive results; ? = inconclusive; . = no result given; [ ] = remark or other dose. Unless noted, calls come from the whole dose curve; as a rule, active = well fitted curve in the direction sought with a large enough effect; inconclusive = small, poorly fitted or top-dose-only effect, or another doubt; inactive = no such curve, though single readings can be large; an effect the other way counts as inactive or inconclusive.

SMILES	p53ts 32C kill	HBB splicing	UbGFP stabilizer	p53ts 39C tox	Epigenetic mod	Peg3 imprint
CCN(CC)c1cccc(OC2=NS(=O)(=O)c3ccccc32)c1	22%	7%	-16%	2%	3.2µM*	-9%
CCN1CCc2nc(NC(=O)c3ccc4c(c3)OCCO4)sc2C1	?	0%[57.5 µM]	8%	?	0%	-30%
Cc1ccc(-n2ncc3c(N4CCCCC4)ncnc32)cc1	1.6µM*	.	.	1.6µM*	.	-74%[10.9 µM]
CCCNC(=O)c1cnc2sc(N3CCCCCC3)nn2c1=O	-2%	.	.	-11%	.	-7%[10.9 µM]
CCc1cc2c(=O)c(-c3ccc4c(c3)OCCO4)coc2cc1OC(=O)c1ccco1	5µM*	0%	-10%	7.9µM*	3%	-37%
CN(C)CCCN1c2ccccc2Sc2ccccc21	9%	-1%[20.6 µM]	5%[20.5 µM]	?	-2%[20.6 µM]	-14%
COc1ccccc1Nc1nnc(SCC(=O)N2CCCC2)s1	-5%	2%	-1%	-19%	3%	-78%
CCCOCc1cc(CN2CCN(c3cccc(Cl)c3)CC2)c(O)c2ncccc12	-7%	.	.	16µM*	.	9%[10.9 µM]
O=C(/C=C\Nc1ccc2c(c1)OCO2)c1ccccn1	1.6µM*	-6%	5%	2.5µM*	4%	-86%
Cc1ccc(CNC(=O)Cn2nc(C)n3cccc3c2=O)cc1	4%	.	.	-10%	.	-14%[10.9 µM]
COc1ccc(-c2cc(-c3ccccc3O)[nH]n2)cc1OC	-29%	0%[9.22 µM]	4%	-19%	0%	-47%
Cc1ccc(C(=O)Nc2cccc(C(=O)O)c2)cc1S(=O)(=O)N1CCCCC1	13µM*	-3%[0.0738 µM]	-3%[9.17 µM]	?	0%	-90%
COc1ccc2c(c1)sc1nc(-c3ccccc3)cn12	0.63µM*	4%[0.369 µM]	.	1.3µM*	0%	-93%
O=C(/C=C\Nc1ccccn1)c1ccc(Cl)cc1	7.9µM*	1%[9.22 µM]	-8%	13µM*	-4%	-85%
COc1cc(-c2nc3ccc(C)cn3c2Nc2ccc(Cl)cc2)ccc1O	-14%	.	.	16µM*	.	5%[10.9 µM]
CCn1cc(C(=O)NCCCOC(C)C)c(=O)c2cc(S(=O)(=O)N3CCc4ccccc4C3)ccc21	13%	.	.	12%	.	13%[10.9 µM]
COc1ccc(-c2cc(C(=O)Nc3c(C)nn(Cc4ccccc4C)c3C)no2)cc1	-2%	.	.	-6%	.	-8%[10.9 µM]
CCOc1ccccc1C(=O)NCc1nc2cccnc2n1Cc1ccc(C)cc1	-2%	.	.	-27%	.	15%[10.9 µM]
COc1ccc(-c2nc3ccccc3n2Cc2ccc(C(C)C)cc2)cc1	28%	.	.	18µM*	.	-16%[10.9 µM]
O=C(Nc1ccc2c(c1)nc1n2CCSC1)c1ccccc1	3.2µM*	2%[0.369 µM]	.	6.3µM*	0%	-74%
COc1ccc(N2CCN(C(=O)c3cc4c(=O)oc5ccc(C)cc5c4s3)CC2)cc1	6%	.	.	-23%	.	10%[10.9 µM]
c1csc(-c2nnc(-c3ccc(N4CCOCC4)cc3)o2)c1	13µM*	0%[57.5 µM]	3%	13µM*	2%	-63%
Cc1nn2c(=O)cc(COC(=O)c3cccc(NC(=O)c4ccc(C(C)(C)C)cc4)c3)nc2s1	2.5µM*	.	.	2.5µM*	.	-12%[10.9 µM]
Cc1cc(C)c2c(N)c(C(=O)Nc3nccs3)sc2n1	0.79µM*	-3%	3%	1µM*	2%	-47%
CC(C)OC(=O)c1c(NC(=O)COc2cccc(Br)c2)sc2c1CCCC2	5%	.	.	3%	.	8%[10.9 µM]
SMILES	p53ts 32C kill	HBB splicing	UbGFP stabilizer	p53ts 39C tox	Epigenetic mod	Peg3 imprint
CCc1ccc(-n2c(N3CCN(c4ccc(F)cc4)CC3)nc3ccccc3c2=O)cc1	9%	.	.	9%	.	-9%[10.9 µM]
CCCn1nnnc1SCC(=O)NCc1cccs1	-1%	-1%	-2%	-10%	-1%	3%
O=C(Nc1ccc(CN2CCOCC2)cc1)c1ccccc1F	?	.	.	-19%	.	.
O=C(Nc1cccc(C(F)(F)F)c1)c1cc(-c2ccc(Cl)s2)nc2ccccc12	-3%	.	.	?	.	8%[10.9 µM]
Cc1ccc(-n2c(=O)c3c(C)c(C)sc3n(Cc3ccc(F)cc3Cl)c2=O)cc1C	6%	.	.	-8%	.	-8%[10.9 µM]
CC(C)(C)N1C(=O)[C@H]2[C@H]3[C@H](O)[C@H](O)C/C(=N/OCc4ccccc4)[C@H]3CC[C@@H]2C1=O	-5%[9.22 µM]	1%[9.22 µM]	.	-4%[9.22 µM]	.	.
c1ccc(-n2ncc3c(NC4CCCC4)ncnc32)cc1	13µM*	.	.	10µM*	.	-17%[10.9 µM]
Cc1cc(NC(=O)c2cc(-c3cccc(Cl)c3)on2)n(-c2ccccc2)n1	-4%	.	.	-30%	.	3%[10.9 µM]
CCOc1ccccc1N1CC(c2nc3ccccc3n2CCOc2ccc(C(C)(C)C)cc2)CC1=O (stereo unspecified)	?	.	.	13µM*	.	-11%[10.9 µM]
Nc1nc2n[nH]nc2c(=O)[nH]1	?	0.79µM*	20%[20.5 µM]	-30%[20.6 µM]	7%[20.6 µM]	4%[16.8 µM]
Cc1ccc(NC(=O)N2CCC(c3ccccc3)C2)cc1C (stereo unspecified)	?	.	.	13µM*	.	-12%[10.9 µM]
Cc1cc(C)cc(NC(=O)Cn2nnc(C(=O)NCc3ccccc3Cl)c2N)c1	?	.	.	7.9µM*	.	-11%[10.9 µM]
COc1cccc(O)c1O	5µM*	.	.	6.3µM*	.	-59%
CCOc1ccccc1NC(=O)C(Cc1ccccc1)NS(=O)(=O)c1ccc2c(c1)oc(=O)n2C (stereo unspecified)	2%	.	.	-4%	.	-8%[10.9 µM]
